For 10 compounds, Potency, activation and activity change, negative = inhibition results are on record in PubChem BioAssay (NCATS).

Results filed as inconclusive are left out. Active and inactive are the calls of the source. Calls follow the shape of the dose curve; as a rule, active = well fitted curve in the direction sought with a large enough effect; inconclusive = small, poorly fitted or top-dose-only effect, or another doubt; inactive = no such curve, though single readings can be large; an effect the other way counts as inactive or inconclusive.

Test [1] can be described thus: qHTS for Inhibitors of the vitamin D receptor (VDR): Hit Validation using a Texas Red Assay (AID 602201). Also: potency is read from the fitted curve at half-maximal effect. Put shortly: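 Fluorescence polarization (Ex 595/Em 615 nm) of Texas Red (7 nM) with 1.5 uM VDR-LBD and LG19078 (final concentrations). Compounds were incubated for 2 hours at room temperature.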
(In qHTS, concentration-response curves come from the screen itself.)

Test [2] addresses Rap guanine nucleotide exchange factor 3 (Homo sapiens) (UniProt O95398). Put plainly: Confirmatory qHTS for agonist of cAMP-regulated guanine nucleotide exchange factor 3 (EPAC1) (AID 1645881). Also: nearly all actives have a fitted effect of over 75% in size. Also: potency is read from the fitted curve at half-maximal effect.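 As to activation: EPAC1 catalysed release of BODIPY-GDP from Rap1B seen as fluorescence loss; 100% = effect of cAMP agonist control.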
Test [3] has as its target Rap guanine nucleotide exchange factor 4 (Homo sapiens) (UniProt Q8WZA2). Put plainly: Confirmatory qHTS for agonist of cAMP-regulated guanine nucleotide exchange factor 4 (EPAC2) (AID 1645884).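 Also: nucleotide exchange releases bodipy-GDP from Rap1 and this lowers its fluorescence; nearly all actives have a fitted effect of over 65% in size.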 Also: potency is read from the fitted curve at half-maximal effect. As to activation: % is scaled to controls: 0 for no effect and ±100 for the full control effect.
In test [4] the target is Rap guanine nucleotide exchange factor 3 (Homo sapiens) (UniProt O95398). Put plainly: Counterscreen qHTS for antagonist of cAMP-regulated guanine nucleotide exchange factor 3 (EPAC1) (AID 1645888).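 Also: fluorescence loss as bound BODIPY-GDP is released from Rap1B; % of control where 0% means no effect.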 Put shortly:
(§1)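 Measured: fluorescence of BODIPY-GDP bound to Rap1B, which falls as exchange proceeds. Conditions include 50 uM competing GDP, 5 and 30 min reads, and a later cAMP challenge for antagonist detection.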
A general note: A counterscreen serves to expose hits that act by an unwanted route or on another target.

For test [5] the target is unchanged. Briefly: Counterscreen qHTS for agonist of cAMP-regulated guanine nucleotide exchange factor 3 (EPAC1) (AID 1645889). Also: % of control where 0% means no effect; nearly all actives have a fitted effect of over 40% in size. Put shortly: as §1
The target of test [6] is Tumor susceptibility gene 101 protein (Homo sapiens) (UniProt Q99816). Briefly: qHTS Assay for Iinhibitors of HIV-1 Budding by Blocking the Interaction of PTAP/TSG101: Hit Validation (AID 651600). Also: potency is read from the fitted curve at half-maximal effect; nearly all actives have a fitted effect of over 70% in size. A digest of the protocol: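 Compounds are added to the Tsg101 binding domain (10 uM final) in pH 7.5 HEPES buffer. FITC-PTAP peptide follows at 50 nM final. After 20 min at r.t., polarized FITC emission is measured.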
Sequence of Tumor susceptibility gene 101 protein (Homo sapiens) (Q99816 whole entry, looked up, the tested form may be a part): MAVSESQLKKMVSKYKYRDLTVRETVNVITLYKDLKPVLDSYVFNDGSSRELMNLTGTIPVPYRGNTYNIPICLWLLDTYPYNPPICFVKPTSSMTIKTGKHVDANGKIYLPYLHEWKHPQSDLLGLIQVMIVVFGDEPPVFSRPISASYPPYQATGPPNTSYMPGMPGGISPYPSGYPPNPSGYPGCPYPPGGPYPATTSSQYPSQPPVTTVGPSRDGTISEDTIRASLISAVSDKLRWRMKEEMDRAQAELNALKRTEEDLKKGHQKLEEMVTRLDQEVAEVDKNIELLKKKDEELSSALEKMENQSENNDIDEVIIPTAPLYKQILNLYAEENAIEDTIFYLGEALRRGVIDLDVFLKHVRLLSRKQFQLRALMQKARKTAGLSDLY

Sequence of Rap guanine nucleotide exchange factor 3 (Homo sapiens) (O95398 whole entry, looked up): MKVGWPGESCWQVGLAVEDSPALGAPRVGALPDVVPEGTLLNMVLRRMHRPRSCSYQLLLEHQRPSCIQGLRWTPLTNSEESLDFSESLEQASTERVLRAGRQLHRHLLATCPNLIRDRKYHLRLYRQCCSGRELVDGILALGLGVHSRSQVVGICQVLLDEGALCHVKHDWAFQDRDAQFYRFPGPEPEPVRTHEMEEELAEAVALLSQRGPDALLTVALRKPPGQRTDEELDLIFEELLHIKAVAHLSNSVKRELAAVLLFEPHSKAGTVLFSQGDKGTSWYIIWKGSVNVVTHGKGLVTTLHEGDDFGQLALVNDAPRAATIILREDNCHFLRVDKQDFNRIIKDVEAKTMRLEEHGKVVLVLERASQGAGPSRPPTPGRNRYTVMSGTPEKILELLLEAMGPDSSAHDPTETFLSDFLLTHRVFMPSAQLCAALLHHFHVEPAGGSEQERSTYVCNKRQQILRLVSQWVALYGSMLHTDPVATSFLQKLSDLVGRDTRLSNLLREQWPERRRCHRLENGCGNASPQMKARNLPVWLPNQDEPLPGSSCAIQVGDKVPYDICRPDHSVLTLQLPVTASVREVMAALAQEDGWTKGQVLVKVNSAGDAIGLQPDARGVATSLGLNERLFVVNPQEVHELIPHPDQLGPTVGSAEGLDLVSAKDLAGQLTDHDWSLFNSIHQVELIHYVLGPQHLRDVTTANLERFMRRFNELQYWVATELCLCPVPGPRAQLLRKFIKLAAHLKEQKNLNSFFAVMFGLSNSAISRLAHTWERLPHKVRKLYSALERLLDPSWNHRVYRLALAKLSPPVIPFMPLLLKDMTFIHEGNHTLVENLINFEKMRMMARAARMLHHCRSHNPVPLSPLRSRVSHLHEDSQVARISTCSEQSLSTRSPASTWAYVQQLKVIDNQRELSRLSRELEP
Sequence of Rap guanine nucleotide exchange factor 4 (Homo sapiens) (Q8WZA2 whole entry, looked up): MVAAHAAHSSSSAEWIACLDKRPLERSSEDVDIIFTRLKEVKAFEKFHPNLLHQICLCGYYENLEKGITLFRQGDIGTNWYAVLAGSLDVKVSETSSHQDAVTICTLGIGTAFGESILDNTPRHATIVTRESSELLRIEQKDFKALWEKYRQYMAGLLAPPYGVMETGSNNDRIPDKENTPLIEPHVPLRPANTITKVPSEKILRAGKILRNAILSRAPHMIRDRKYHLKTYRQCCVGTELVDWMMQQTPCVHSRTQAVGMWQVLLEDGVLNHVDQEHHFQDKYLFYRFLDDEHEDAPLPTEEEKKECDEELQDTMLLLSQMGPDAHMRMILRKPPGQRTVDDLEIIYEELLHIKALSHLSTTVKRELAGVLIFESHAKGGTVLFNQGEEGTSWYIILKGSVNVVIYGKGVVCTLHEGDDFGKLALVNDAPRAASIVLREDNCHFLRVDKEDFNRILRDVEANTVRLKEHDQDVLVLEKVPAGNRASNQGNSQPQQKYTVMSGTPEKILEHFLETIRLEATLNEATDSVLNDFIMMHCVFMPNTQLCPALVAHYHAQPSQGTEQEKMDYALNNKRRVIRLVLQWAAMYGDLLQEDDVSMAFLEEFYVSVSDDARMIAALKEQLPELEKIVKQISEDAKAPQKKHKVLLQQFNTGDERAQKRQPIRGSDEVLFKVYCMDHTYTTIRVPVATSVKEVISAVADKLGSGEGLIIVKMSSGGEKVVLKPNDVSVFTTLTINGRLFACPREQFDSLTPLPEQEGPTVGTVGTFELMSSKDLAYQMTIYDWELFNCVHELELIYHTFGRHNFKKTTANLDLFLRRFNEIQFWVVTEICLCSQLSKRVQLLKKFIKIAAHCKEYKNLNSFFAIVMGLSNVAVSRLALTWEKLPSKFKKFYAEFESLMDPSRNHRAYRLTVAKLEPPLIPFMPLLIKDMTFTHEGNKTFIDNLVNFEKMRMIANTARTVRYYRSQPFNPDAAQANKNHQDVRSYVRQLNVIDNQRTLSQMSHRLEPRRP

On to `O=C(NC1(O)C(=O)c2ccccc2C1=O)c1ccccc1`, for which the Potency in test [1] was 6.31 µM (active). Moreover, the Potency entry in test [2], in test [3] and in test [4] was “inactive” throughout.
For `COc1ccccc1N(C)S(=O)(=O)c1ccc(C(=O)NC2CCCCC2)cc1`, the Potency result in test [2], in test [3], in test [4] and in test [5] was “inactive” each time.
Take `CN(N=Nc1ccc([N+](=O)[O-])cc1)c1ccccc1`: the Potency in test [6] is 13 µM (active); in test [2] it was 112 µM (active); in test [3], 100 µM (active). In test [4], the Potency result was “inactive”.
In the case of `COc1ccccc1-c1nc2ccccc2n(CC(C)C)c1=O`, the Potency result in test [2], in test [3] and in test [5] was “inactive” each time.
Take `CCC(CO)Oc1cc(NCc2ccc(C(C)(C)C)cc2)c2ncn(C(C)C)c2c1` (stereo not given): the Potency entry in test [2], in test [3] and in test [5] was “inactive” throughout.
Consider `C=CCN(C(=O)Cn1ncc2c1-c1cc(C)ccc1OC2)c1ccccc1`, for which the Potency entry in test [2], in test [3] and in test [5] was “inactive” in each case.
With `CCCCN(C=O)c1c(CC)nc2c(OCc3ccc(C(F)(F)F)cc3)cccn12`, the Potency result in test [2], in test [3] and in test [5] was “inactive” each time.
`Cc1ccc(C2CC(c3cccs3)=NN2C(=O)c2ccco2)o1` (stereo not given): in test [2], the Potency entry was “inactive”. In addition, the activation was 1.82% [at 17.1 µM, percent relative to cAMP agonist control] (inactive) in test [3] and 16.2% [at 30.8 µM] (inactive) in test [5]. Further, the activity change, negative = inhibition in test [4] is -15.2% [at 30.8 µM] (inactive).
For the compound `CN(CC(=O)Nc1ccccc1Cl)C(=O)c1ccc(-c2cccc(C(F)(F)F)c2)o1`, the Potency entry in test [2], in test [3] and in test [5] was “inactive” each time.
`CCOC(=O)[C@H]1[C@H]2COc3ccc(C)cc3[C@@H]2N2C(=O)c3cc(F)c(F)cc3NC(=O)[C@@]12C`: the Potency entry in test [2], in test [3], in test [4] and in test [5] was “inactive” throughout.
